# Compound activity deposited in PubChem by several laboratories.
# Hits are enriched below; roughly 1.9% of the tested compounds scored in any of these assays.
# Efa HMGR inh: inhibitors of class II HMG-CoA reductase from Enterococcus faecalis. purified E. faecalis HMGR, NADPH absorbance 340 nm kinetic. inhibition, % at 10 µM. actives 0.41% (n = 190,000). AID 1066;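 active = inhibition above a set limit, the median over all tested compounds plus 3 SD, cut at about 9.5% in these data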;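 note: enzyme runs in reverse so mevalonate oxidation gives rising NADPH absorbance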
# EP2 antag: inhibitors of human EP2 prostaglandin E2 receptor; actives 0.52% (n = 260,000); P43116; inhibition, % at 25 µM; C6 glioma cells expressing human EP2, cAMP TR-FRET; cells stimulated with saturating PGE2;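 active = percent inhibition above 40 after rounding to a whole number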;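 note: rat C6 glioma host cells with rolipram phosphodiesterase inhibitor present; the protocol text gives 20 µM as final concentration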
# m-calpain inh: calpain II (pig) inhibition | purified calpain II, fluorogenic peptide substrate, 30 min | inhibition, % at 16 µM | actives 0.37% (n = 220,000);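 active = inhibition above about 50%, limit read from the data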
# Furin inhibitor: inhibitors of human furin | P09958 | purified furin, fluorogenic substrate cleavage | inhibition, % at 20 µM or 30 µM | actives 0.061% (n = 220,000) | AID 463115; in the data active = inhibition above about 25%
# Target sequence (P09958 108-714 limits assumed): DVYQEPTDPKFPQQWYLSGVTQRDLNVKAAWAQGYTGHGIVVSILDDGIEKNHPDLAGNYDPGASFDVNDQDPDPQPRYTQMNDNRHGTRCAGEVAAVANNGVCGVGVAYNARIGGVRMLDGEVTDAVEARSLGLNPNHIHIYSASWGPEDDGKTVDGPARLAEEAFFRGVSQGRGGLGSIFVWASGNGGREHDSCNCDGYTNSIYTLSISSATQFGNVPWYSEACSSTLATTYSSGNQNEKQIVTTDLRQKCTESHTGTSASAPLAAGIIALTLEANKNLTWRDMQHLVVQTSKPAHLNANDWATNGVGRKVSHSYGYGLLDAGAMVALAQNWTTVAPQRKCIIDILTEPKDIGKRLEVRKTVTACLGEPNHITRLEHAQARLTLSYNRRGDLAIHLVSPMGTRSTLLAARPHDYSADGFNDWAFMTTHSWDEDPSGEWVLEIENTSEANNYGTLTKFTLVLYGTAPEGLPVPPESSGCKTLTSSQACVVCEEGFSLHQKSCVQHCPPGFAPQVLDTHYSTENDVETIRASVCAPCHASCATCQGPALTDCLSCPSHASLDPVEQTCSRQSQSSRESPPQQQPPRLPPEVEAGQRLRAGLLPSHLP
# EP2 mod: modulates human prostaglandin E2 receptor EP2 signaling; P43116; EP2-expressing cells, cAMP HTRF FRET, PGE2 co-stimulation; induction, % at 25 µM; actives 0.83% (n = 260,000);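 active = compounds whose cAMP rise, as percent of the full-agonist control response, exceeds 60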;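 note: rat C6 glioma line stably carrying human EP2 under a CMV promoter; the protocol text gives 20 µM as final concentration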
# Hits are given with their value; 0 = inactive; - = no result given; ! = not confirmed by another sample.
SMILES,Efa HMGR inh,EP2 antag,m-calpain inh,Furin inhibitor,EP2 mod
COc1ccc(N=c2oc3cc(O)ccc3cc2C(=O)Nc2ccccn2)cc1OC,0,42.8,0,0,0
CC(C)(C)[C@@H]1C=C(C(=O)N2CCN(Cc3ccccc3)CC2)O[C@H](OCc2ccc(CO)cc2)C1,0,0,0,0,0
O=C(CN1C(=O)C(=O)c2ccccc21)OCN1C(=O)c2ccccc2C1=O,0,0,0,0,0
O=C1/C(=C/c2cccs2)Sc2ccccc21,10.5,0,0,0,0
CC(C)Cn1c(N)c(C(=O)COC(=O)c2ccc(F)cc2)c(=O)n(C)c1=O,0,0,53,0,0
OC(CN1CCC(O)(c2ccc(F)cc2)CC1)c1ccc2ccccc2c1 (stereo not drawn),-,0,-,-,0
COc1ccc(NC(=O)c2ccccc2SC)cc1,9.6,0,89.8,0,0
COc1cc2ncc(C(=O)c3ccccc3)c(N3CCN(Cc4ccccc4)CC3)c2cc1OC,-,0,0,0,86
C=CCn1c2cc(C)sc2c2cnn(CC(=O)NC3CCCCC3C)c(=O)c21 (stereo not drawn),-,-,-,-,0
COC(=O)C1=CN(C2CC2)C=C(C(=O)OC)C1c1ccc(C(F)(F)F)cc1,0,0,0,0,0
CSC(=[SH+])[N-]N=C(c1ccccn1)c1ccccn1.[Cu][Br],-,108,-,-,0
Cc1cc(C(C)(C)C)oc1C(=O)N(CC(=O)NC1CCCC1)c1c(C)cccc1C,0,0,0,0,64
COc1ccccc1N(CC(O)CN1CCN(C)CC1)S(=O)(=O)c1ccc(C)cc1 (stereo not drawn),-,0,-,-,0
CC1CCCCN1Cc1cnc(Cl)s1 (stereo not drawn),0,0,59,0,0
CCCCCCn1c(CN2CCC(C)CC2)nc2c1c(=O)n(C)c(=O)n2C,0,0,0,0,63.5
CC(=O)OC1CCC2(C)C(=CCC3C2CCC2(C)C3CC3OC4(CCC(C)CN4)C(C)C32)C1 (stereo not drawn),-,0,0,0,0
C=CCNC(=S)N/N=C/c1ccc(C)cc1C,0,0,0,0,0
NC(=O)C1Cc2ccccc2CN1S(=O)(=O)c1cccs1 (stereo not drawn),9.7,0,0,0,0
O=C(COC(=O)[C@@H]1CCCN1S(=O)(=O)c1ccc(Cl)cc1)NC12CC3CC(CC(C3)C1)C2,0,68,0,0,0
CCN1CCCC1CNC(=O)C(=O)Nc1ccccc1C (stereo not drawn),-,0,-,-,0
Oc1ccccc1N=Cc1ccc[nH]1,0,0,0,0,0
CCc1cc2ccccc2nc1SCC(=O)Nc1ccccc1C,-,0,-,-,80
CCOc1ccc(N(Cc2ccc(OC)c(OC)c2)C(=O)c2ccco2)cc1,0,0,0,0,0
C=CCNC(=S)NNC(=O)C(CCCC)CC(O)COCC(C)C (stereo not drawn),-,120,0,0,0
O=C(NNC(=O)c1cc(OCC(F)(F)F)ccc1OCC(F)(F)F)c1cccc(C(F)(F)F)c1,0,0,91.6,0,0
SMILES,Efa HMGR inh,EP2 antag,m-calpain inh,Furin inhibitor,EP2 mod
Cn1c(CCN2CCN(c3ccccc3)CC2)nc2cc(NC(=O)c3ccco3)ccc21,0,-,0,0,0
Cc1ccc(-n2nc(C)c(C(=O)O)n2)c(C)c1,0,0,0,0,0
Nc1ncnc2nc(-c3ccc(C[P+](c4ccccc4)(c4ccccc4)c4ccccc4)cc3)[nH]c12,-,40,-,-,0
O=C(O)C(Cc1ccccc1)N1C(=O)C2CCCCC2C1=O (stereo not drawn),16.9,0,0,0,0
Cc1ccc(C2N=C3C=C(NC(=O)c4cccnc4)C=CC3O2)cc1C (stereo not drawn),-,0,-,-,0
O=c1n(Cc2ccc(F)cc2)nc2c3ccccc3nc(C3CC3)n12,-,-,-,-,0
Cc1cc(C(F)(F)F)nn1CC(=O)NNC(=S)Nc1ccc(Cl)cc1,0,196,0,0,0
Cc1nc2ccc(NC(=O)C3CCCCC3)cc2c(=O)n1Cc1ccc(Cl)cc1,-,0,-,-,0
COc1cccc(NC2c3ccccc3C(=O)N2Cc2ccco2)c1 (stereo not drawn),0,0,0,0,0
O=C(C[n+]1ccc2ccccc2c1)c1cccc2ccccc12,0,0,0,0,0
Cc1nn(CC(=O)Nc2ccccc2Br)c(=O)c2cc3sccc3n12,-,-,-,-,0
COc1ccc2cc(CN(C(=O)Nc3ccccc3Cl)C3CCCC3)c(=O)[nH]c2c1,-,0,-,-,0
COc1ccc(CN(Cc2ccc3c(c2)OCO3)CC(C)O)cc1O (stereo not drawn),-,0,-,-,0
O=C1c2cccc3c([N+](=O)[O-])ccc(c23)C(=O)N1c1nccs1,0,55,0,0,0
COC(=O)[C@H]1CCc2ccccc2N1C(=O)C1CC1,-,-,-,-,0
C[n+]1cc2c3c(ccc2c2ccc4cc5c(cc4c21)OCO5)OCO3,-,118,-,-,0
CCCn1c(=O)c(C(=O)Nc2ccc(OC)cc2)c(O)c2ccccc21,-,0,-,-,0
Cc1ccc(-c2cccc(C(=O)NCCc3ccccc3)n2)c2ccccc12,0,0,0,0,0
NC(=O)c1cn(-c2ccccc2)nc1-c1cc2ccccc2oc1=O,0,0,0,0,98.2
CCc1ccc2[nH]c(=O)c(CN(Cc3ccc4c(c3)OCO4)Cc3nnnn3C3CCCC3)cc2c1,0,0,0,0,0
CCC(CN1CCN(C)CC1)NC(=O)Cc1ccc2c(c1)CCC2 (stereo not drawn),-,46.0,-,-,0
Cc1ccc(C2(C(=O)N[C@H](Cn3nc(-c4cccs4)ccc3=O)C(C)C)CC2)cc1,-,0,-,-,76
CN(C)CCCN1CCC2(CCC(C(C)(C)C)CC2)CC1,-,51,-,-,0
C/C(CCN1CCCCc2nc(C)c(C)cc21)=N\O[C@H](C)c1cn([C@H](CO)Cc2ccccc2)nn1,12,-,0,0,0
CC1CCN(Cc2cnc(Cl)s2)CC1,0,0,51,0,0
SMILES,Efa HMGR inh,EP2 antag,m-calpain inh,Furin inhibitor,EP2 mod
COc1cccc(Cn2c(Oc3ccccc3)nc3c2c(=O)n(C)c(=O)n3C)c1,0,0,0,0,0
OC(CN1CCC(O)(c2ccccc2F)CC1)c1ccc(Cl)cc1 (stereo not drawn),-,0,-,-,0
N#C/C(=C\c1ccncc1)c1nc2ccccc2o1,-,0,0,0,0
Cc1ccc(C)c(N2CCN(C(=O)C3CCCCN3S(=O)(=O)c3ccc(F)cc3)CC2)c1 (stereo not drawn),0,0,57,0,0
S=C1NCN2CCN(CC2)CNC(=S)C(=S)NCN2CCN(CC2)CNC1=S,-,48.2,-,-,0
Cc1nnc(NC(=O)CSc2nc(Cc3ccccc3)nc3ccccc23)s1,-,0,-,-,0
COc1ccc(N2CCN(C(=O)Cn3cnc4c(cnn4-c4ccc(F)cc4)c3=O)CC2)cc1,-,0,-,-,0
CCCOC(=O)Cc1n[nH]c(=O)[nH]c1=O,0,0,0,0,0
COC(=O)C1C2C=CC3(CN(c4cccc5ccccc45)C(=O)C13)O2 (stereo not drawn),-,0,-,-,0
Cc1[nH]c2ccccc2c1/C=N/NC(N)=S,-,0,0,0,0
CCOC(=O)Cc1csc(NC(=O)CCC(=O)O)n1,-,0,0,0,0
O=C(Nc1cccc(Cl)c1Cl)c1cccs1,-,0,-,-,0
CC(C)=CCc1c(O)cc(O)c2c(=O)c3c(CC=C(C)C)c(O)ccc3oc12,-,42,-,-,-
C=C(C)CSc1nc2ccccc2c(=O)n1Cc1ccccc1,-,0,-,-,0
